Assay results published in PubChem BioAssay AID1822 (The Scripps Research Institute Molecular Screening Center, 2009).
Several values for one entry are separate records, joined by “and”; a condition that tells them apart may be missing. Equal entries are not always repeated. Hit rate of the full screen: of about 290,000 compounds, about 3,500 (1.2%) were called active. The entries come from a sample that favours actives as a whole. Unmarked numbers belong to inactive results.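 The calls were made as follows: active = inhibition above the campaign mean inhibition over all tested compounds plus 3 SD (cut at about 28% in these data); inactive = the rest.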

Tested on: M18 aspartyl aminopeptidase (Plasmodium falciparum 3D7)
Assay: inhibition of P. falciparum M18 aminopeptidase – biochemical, QFRET, recombinant enzyme, primary screen (AID 1822);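 also: 0% = plate median of test compound wells and 100% = 2 mM ZnCl2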
Details: recombinant PfM18AAP, H-Glu-NHMec fluorogenic cleavage; at 7.35 µM; stronger effect = higher value

| SMILES | inhibition |
| --- | --- |
| CCCN1Cc2cccc(C(=O)Nc3ccc(S(=O)(=O)N4CCCCCC4)cc3)c2C1=O | 3.06% |
| CN(Cc1ccccc1)C(=O)CSc1nc2ccccc2[nH]1 | 7.79% |
| COc1cc(C2C(C(=O)c3ccco3)=C(O)C(=O)N2c2cc(C)on2)ccc1OCc1ccccc1 (configuration not stated) | 1.75% |
| Cc1c(OC(C)C(=O)NCC2CCC(C(=O)O)CC2)ccc2c1oc(=O)c1ccccc12 (configuration not stated) | 5.1% |
| Cc1cc(F)ccc1NC(=S)NCCc1ccccc1 | -8.4% |
| Cc1nnc(SCC(=O)Nn2cnnc2)s1 | 41.6% (active) |
| Cc1cc2nc3c(=O)n(Cc4ccccc4)c(=O)[nH]c3nc2cc1N | 33.3% (active) |
| CCN(c1cccc(C)c1)S(=O)(=O)c1ccc(-c2coc(C)n2)cc1 | -0.79% |
| N=c1c2c3c(sc2ncn1N)CCCC3 | 2.91% |
| Cc1ccc(C)c(NC(=S)NNC(=S)Nc2ccc(C(C)C)cc2)c1 | 3.44% |
| N#Cc1ccsc1NC(=O)CN1CCN(S(=O)(=O)c2cc(Cl)ccc2Cl)CC1 | -4.98% |
| CCC(C)(C)NC(=O)C1c2ccccc2Oc2ccccc21 | 0.98% |
| COC(=O)NNC1=CC(=O)CC(C)(C)C1 | 9.27% |
| C=CCn1c(SCc2ccccc2)nc2c1c(=O)[nH]c(=O)n2C | -4.12% |
| COc1ccc(CNC(=O)C2CCN(C(=O)c3ccco3)CC2)cc1 | 2.47% |
| CCC(C)C(=O)Nc1ccccc1N1CCN(c2ccc(F)cc2)CC1 (configuration not stated) | 4% |
| CN(C)/C=C1/C(=O)Nc2ccccc21 | 7.19% |
| CCOc1ccccc1N1CCN(C(=S)Nc2ccc(S(N)(=O)=O)cc2)CC1 | 9.49% |
| CCCc1cc(=O)oc2c(C)c(OCC(=O)N3CCC(C(=O)O)CC3)ccc12 | 5.91% |
| Cc1ccc(NC(=O)Nc2cccc(C(F)(F)F)c2)nc1 | -4.58% |
| COc1ccc2c(c1)C(C)=CC(C)(C)N2C(=O)CNCc1ccc2c(c1)OCO2 | 12.3% |
| Cc1ccc(Sc2cc(N3CCOCC3)nc(-c3ccccc3)n2)cc1 | 28.3% (active) |
| Cc1ccc(C)c(NC(=O)NNC(=O)c2ccc3ccccc3c2O)c1 | 41% (active) |
| CC(C)(C)C(=O)OCc1nc(-c2ccc(O)c(O)c2)cs1 | 58.2% (active) |
| Cc1ccc2nc(-c3cccc(Br)c3)cc(C(=O)Nn3cnnc3)c2c1 | 60.7% (active) |

| SMILES | inhibition |
| --- | --- |
| C=CCn1c(Cn2nnc3ccccc32)nnc1SCC(=O)N/N=C/c1cc(Br)cc(OC)c1O | 28.3% (active) |
| O=C(CSC(=S)N1CCOCC1)c1ccccc1 | 4.44% |
| O=C(O)c1cccc2c1C(=O)N(C1CCCC1)C2 | -3.09% |
| Cc1ccc2c(c1)c1ncn(Cc3ccc(F)cc3)c(=O)c1n2C | -2.55% |
| CCOc1cc(NC(=O)c2cnccn2)c(OCC)cc1NC(=O)c1ccc(C)cc1 | 5.95% |
| Cc1cc(C)nc(N/N=C/c2ccncc2)n1 | 11% |
| Cc1c(CN2CC[C@@H](N3CCN(c4ccccn4)CC3)[C@H](O)C2)[nH]c2ccc(F)cc12 | 9.87% |
| O=c1c2ccccc2[nH]c(=S)n1CCN1CCC(=C(c2ccc(F)cc2)c2ccc(F)cc2)CC1 | -3.53% |
| COc1ccc(-c2csc(NC3OC(=O)c4ccccc43)n2)cc1 (configuration not stated) | 3.33% |
| CC1=NN(c2ccc(Cl)c(C(=O)O)c2)C(=O)/C1=C/c1ccc(-c2ccccc2[N+](=O)[O-])o1 | 3.82% |
| Cc1nc2nc[nH]n2c(=O)c1C/C=C/c1ccccc1 | 41.7% (active) |
| CC(C)c1ccc(NC(=S)NNc2ccc(Cl)c(C(=O)O)c2)cc1 | 39.9% (active) |
| CNc1nnc(-c2ccco2)s1 | -6.9% |
| O=C(O)c1cccc(NC(=S)N/N=C/c2c[nH]c3ccccc23)c1 | 38.5% (active) |
| COc1ccc(N2CCN(C(=O)CN3C(=O)COc4ccccc43)CC2)cc1 | -6.46% |
| CC(C)CCN(C(=O)c1csnn1)C(C(=O)NC1CCCC1)c1ccccc1 (configuration not stated) | 5.8% |
| COc1ccc(/C=N/N=C2/C(=O)Nc3ccccc32)cc1O | 30.7% (active) |
| COc1ccccc1CNC(=O)c1ccc(CS(=O)(=O)c2ccccc2)o1 | -0.58% |
| CCOC(=O)C1CCN(c2c(Nc3cc(C)cc(C)c3)c(=O)c2=O)CC1 | -6.21% |
| Cc1ccc(/C=N/NC(=S)Nc2cccc(S(=O)(=O)N(C)C)c2)o1 | 9.59% |
| CN(C(=O)CSc1nnc(-c2n[nH]c3ccccc23)o1)c1ccccc1 | -5.28% |
| Cc1cc(-c2n[nH]c(=S)n2/N=C/c2ccco2)n[nH]1 | 6.34% |
| Cc1cc(=O)[nH]c(S)c1C#N | 31.9% (active) |
| O=C(Cn1c[n+](CC(=O)c2ccc([N+](=O)[O-])cc2)cn1)c1ccc([N+](=O)[O-])cc1 | 50.9% (active) and 63.7% (active) |
| Cc1ccc(Cc2cnc(NC(=O)/C(C#N)=C/c3ccc(-c4cccc([N+](=O)[O-])c4)o3)s2)cc1 | 1.04% |

| SMILES | inhibition |
| --- | --- |
| O=C(NC1CCCC1)C(c1ccc(Cl)cc1)N(C(=O)c1csnn1)C1CC1 (configuration not stated) | -2% |
| O=C(NC(=S)N1CCCCC1c1cccnc1)c1ccccc1 (configuration not stated) | 4.53% |
| Cc1nc2ccccc2n1CC(=O)N/N=C/c1cccnc1 | 0.09% |
| CC(C)c1ccc(S(=O)(=O)NC2CCCC2)cc1 | -8.03% |
| COc1cc(NC(=O)C2=CC(c3ccc(C)cc3)=NS(=O)(=O)N2C)cc(OC)c1OC | 13.1% |
| Nc1ccc(C(=O)Nc2ccccc2N)cc1 | -8.23% |
| CCn1ccnc1CNC(=O)CC1C(=O)NCCN1Cc1ccc(F)cc1Cl (configuration not stated) | 33.7% (active) |
| COc1cc(CC(=O)N2CCC(n3nccc3NC(=O)C3CC3)CC2)cc(OC)c1OC | 1.44% |
| O=C(NCCCn1ccnc1)c1cc(-c2ccccc2)on1 | -9.41% |
| CC(C)c1c(C(=O)N/N=C/c2ccccc2C(=O)O)nnn1-c1nonc1N | 2.33% |
| CC(C)(C)c1ccc(C(=O)N2CCC(C(=O)N3CCCCC3)CC2)cc1 | -4.18% |
| O=C(N/N=C/c1c[nH]c2ccccc12)c1ccccc1O | 9.89% |
| CC1CC(C)CN(CCCNC(=O)c2csc3c2CCCCC3)C1 (configuration not stated) | -10.4% |
| O=C(NCc1ccncc1)C1CCN(C(=O)c2cccc(Cl)c2)CC1 | -1.77% |
| CCCCNC(=O)C1CCC(=O)N1CCc1ccccc1 (configuration not stated) | -7.08% |
| COc1ccc(C2C3=C(CCCC3=O)N(CC(=O)O)C3=C2C(=O)CCC3)cc1 | 5.23% |
| CCc1ccc(-c2cc3c(=O)n(CC(=O)NCCCN4CCN(Cc5ccccc5)CC4)nc(C)n3n2)cc1 | -0.45% |
| Cc1cccc(C(=O)NNC(=O)CSc2nnc(C(C)C)n2C)c1 | -1.87% |
| N=c1c2c3c(sc2ncn1N)CCCCC3 | -3.67% |
| Oc1ccc(C2Nc3cccc4cccc(c34)N2)cc1 | 31.7% (active) |
| CCOc1cccc(/C=N/N2C(=O)CSC2=S)c1O | 38.7% (active) |
| COc1ccccc1/C=N\Nc1cc(C)nc(-n2nc(C)cc2C)n1 | 4.17% |
| Cc1nn(C(C)(C)C)c(OC(=O)CC(C)C)c1S(=O)(=O)c1ccccc1 | 3.62% |
| NC(=O)N/N=C\c1cccs1 | 1.75% |
| O=C(CSC(=S)N1CCOCC1)c1cc(Br)cc(Br)c1O | 44.3% (active) |

| SMILES | inhibition |
| --- | --- |
| CC1CCN(C(=O)/C(=C\c2ccccc2)NC(=O)c2ccccc2)CC1 | -0.48% |
| COc1ccc(N2CCN(c3ccc([N+](=O)[O-])cc3Cl)CC2)cc1 | -8.52% |
| O=C(Nc1cccnc1Cl)c1cc(-c2cccc(Cl)c2)on1 | -1.19% |
| O=C(CCC1CCCC1)N=C1SC2CS(=O)(=O)CC2N1Cc1ccccc1 (configuration not stated) | 9.31% |
| O=C(Nc1ccccc1Cl)Nc1cccc2cccnc12 | 6.47% |
| Cc1nc2sc(C(c3ccco3)N3CCC4(CC3)OCCO4)c(O)n2n1 (configuration not stated) | 0.84% |
| Cc1ccc(C)c(NC(=O)CCC(=O)NNC(=O)c2cccs2)c1 | -0.77% |
| O=C(CSc1ncn[nH]1)Nc1ccnc2ccccc12 | 71.8% (active) |
| Nc1nnn(CC(=O)N/N=C/c2ccc(O)cc2)n1 | 7.09% |
| CSc1ccc(CCNC(=O)CS(=O)(=O)Cc2nc(-c3ccccc3F)oc2C)cc1 | -0.36% |
| O=C(Nc1ccncc1)c1ccc([N+](=O)[O-])cc1Cl | 8.21% |
| O=C(c1cc2cc(Br)cc(Br)c2oc1=O)N1CCOCC1 | -1.08% |
| O=C1CSC(=S)N1/N=C/c1ccc(O)c([N+](=O)[O-])c1 | 39.1% (active) |
| Cc1c(NC(=O)Nc2ccccc2Cl)sc(=S)n1C | 4.48% |
| CCOc1ccc(OCC)c(NC(=O)CCS(=O)(=O)c2ccc(C)cc2)c1 | -4.08% |
| COc1ccc(C(=O)CSc2nnc(COc3ccccc3)n2Cc2ccco2)cc1 | -6.68% |
| CC1CCC2(CC1)NC(=O)N(Cc1nnc(-c3cccs3)o1)C2=O (configuration not stated) | -3.12% |
| COc1cc(/C=N/Nc2ccc(C)cc2)cc(Br)c1O | 18.2% |
| Cc1ccc(-c2nc3ccccc3[nH]c2=O)cc1 | -7.7% |
| CCOC(=O)C(CC)/C(C)=N\NC(=O)c1cccc(C)c1 (configuration not stated) | -12.1% |
| COc1ccc(Cl)cc1NC(=O)CN1CCN(C(=O)N2CCOCC2)CC1 | -7.2% |
| Cc1cc(NC(=O)CSc2nnc(Nc3ccccc3F)s2)no1 | -12.2% |
